# Screens: PubChem BioAssay, National Center for Advancing Translational Sciences (NCATS)
# GLA spleen mod: alpha-galactosidase A (human) modulation. human spleen homogenate, 4MU-alpha-Gal fluorescence, 40 min. AID 2107. hit rate 0.008% among 240,000. P06280. Potency, µM (top dose mostly 80 µM), for the others: at the highest dose activity change, negative = inhibition, most hits filed as inhibitors;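 note: potency is the fitted concentration of half-maximal effect; 0% = enzyme with vehicle and -100% = no enzyme basal signal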
#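 Spleen homogenate 1 ug + cpd (titration) + 4-MU-alpha-D-galactopyranoside 1 mM; 37C 40 min; 50 mM citrate/phosphate pH 5.0, 0.01% Tween-20; stop pH 10; fluorescence 365/440; AC50 via Hill.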
# GAA glycogen mod: GAA glycogen-cleavage inhibition or activation | P10253 | recombinant GAA, glycogen substrate, Amplex Red glucose oxidase fluorescence | Potency, µM (highest dose often 76.4 µM), for the others: at the top dose activity change, negative = inhibition, usual class: inhibitors | hit rate 0.38% among 300,000;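 note: potency is the fitted concentration of half-maximal effect; 0% = full enzyme reaction and -100% = no-enzyme basal signal; the screen sought inhibitors and activators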
#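 Recombinant enzyme (4 nM final) with compounds titrated up to 77 uM and bovine liver glycogen (30 ug) in citrate pH 5.0, 0.01% Tween-20, 37 C 40 min. Released glucose detected by Amplex Red/glucose oxidase (Ex 573/Em 610); AC50 from Hill fits.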
# N370S GC: inhibits or activates N370S mutant glucocerebrosidase | hit rate 0.092% among 330,000 | AID 2101 | Potency, µM (doses to about 59.4 µM), without a hit: top-dose activity change, negative = inhibition, most hits filed as inhibitors | N370S GC spleen homogenate, 4MU-glucoside fluorescence;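 note: potency is the fitted concentration of half-maximal effect; 0% = full enzyme activity and -100% = no enzyme basal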
# GLA inh pH 4.5: alpha-galactosidase A (human) inhibition, pH 4.5 | 230,000 tested, under 10 active | purified enzyme, 4-MU-alpha-Gal fluorescence, pH 4.5 | P06280 | AID 1467 | activity change, negative = inhibition, % at 105 µM;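 note: 0% = full activity with enzyme and -100% = basal without enzyme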
# Target sequence (P06280 whole entry, looked up): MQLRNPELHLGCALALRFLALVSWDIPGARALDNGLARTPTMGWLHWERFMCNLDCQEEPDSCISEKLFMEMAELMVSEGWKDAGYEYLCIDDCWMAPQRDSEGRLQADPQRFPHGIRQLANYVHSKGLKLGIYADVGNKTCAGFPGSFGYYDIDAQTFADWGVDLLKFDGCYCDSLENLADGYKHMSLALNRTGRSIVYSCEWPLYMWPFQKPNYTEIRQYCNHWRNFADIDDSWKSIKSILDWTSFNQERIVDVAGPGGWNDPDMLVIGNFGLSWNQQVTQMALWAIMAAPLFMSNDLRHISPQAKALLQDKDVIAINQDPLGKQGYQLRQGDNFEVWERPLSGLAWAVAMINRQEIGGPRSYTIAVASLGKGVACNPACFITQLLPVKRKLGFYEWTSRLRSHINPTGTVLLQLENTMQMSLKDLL
# GAA spleen mod: inhibits or activates alpha-glucosidase in human spleen homogenate. hit rate 0.006% among 240,000. human spleen homogenate, 4-MU-alpha-glucoside fluorescence. Potency, µM (titrated, usually from 79.9 µM), for inactives: at the top dose activity change, negative = inhibition, actives largely listed as inhibitors. AID 2112;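 note: potency is the fitted concentration of half-maximal effect; 0% = enzyme with vehicle and -100% = no enzyme basal signal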
#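 Human spleen homogenate (1 ug) incubated with compounds and 1 mM 4-methylumbelliferyl-alpha-D-glucopyranoside in pH 5.0 citrate/phosphate buffer, 37 C, 40 min. Stopped at pH 10; 4-MU fluorescence (Ex 365/Em 440 nm); AC50 by Hill fit.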
# GAA inhib: inhibitors of human lysosomal alpha-glucosidase; P10253; purified human GAA, 4-MU-alpha-glucoside fluorescence; Potency, µM (doses to about 76.9 µM), for the others: at the highest dose activity change, negative = inhibition, usual class: inhibitors; hit rate 0.005% among 200,000; AID 1466;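 note: potency is the fitted concentration of half-maximal effect; plate controls were uninhibited enzyme wells for no effect and no-enzyme background for full effect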
#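 Compounds are titrated up to 77 uM against 4 nM human enzyme. Substrate 4-methylumbelliferyl-alpha-D-pyranoside (400 uM) reacts 20 min at room temperature in pH 5.0 buffer; liberated 4-methylumbelliferone is read at 440 nm.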
# * marks the source's active call; other numbers are inactive results; ? = inconclusive; . = not tested or not shown; [ ] = remark or other dose. The list is not random: actives were taken first. Their share in the collection is about 0.43%. Calls come from the whole dose curve; as a rule, active = well fitted curve in the direction sought with a large enough effect; inconclusive = small, poorly fitted or top-dose-only effect, or another doubt; inactive = no such curve, though single readings can be large; an effect the other way counts as inactive or inconclusive.
SMILES,GLA spleen mod,GAA glycogen mod,N370S GC,GLA inh pH 4.5,GAA spleen mod,GAA inhib
CC1CCC(NC(=O)Nc2cccs2)CC1 (configuration not stated),-0.4%,15.8µM*,1.8%,0.7,-6.6%,-7.7%
O=C(NNc1cc(N2CCOCC2)nc(N2CCOCC2)n1)c1ccc(Cl)c(Cl)c1,0.1%,-6.1%,10.0%,-14.3,-10.5%,-13.1%
C#CCOCCOCCOCCNc1nc(N2CCOCC2)nc(N2CCN(C(=O)CCCCCCCCCCNC(=O)[C@@H]([C@H](C)CC)n3cc(CCCCCN)nn3)CC2)n1,.,.,-29.1%,.,.,.
Cc1[nH][nH]c(=O)c1C(c1ccc(-c2ccc(F)cc2)o1)c1c(C)[nH][nH]c1=O,6.1%,?,-16.0%,-5.5,12.1%,4.5%
Cc1ccc2c(c1)C(=O)C1(O)CCN(c3ccccc3)C1=N2 (configuration not stated),10.9%,.,1.4%,-6.7,2.3%,.
S=C(NCc1ccncc1)Nc1ccc(Br)cc1,.,-6.0%[76.3 µM],17.8µM*,.,.,.
O=S(=O)(Nc1cc(O)cc2cccnc12)c1ccc(Cl)s1,4.2%,.,-5.0%,.,7.4%,.
CSCC[C@H](NC(=O)[C@H](CC(C)C)N(C)C(=O)[C@@H]1CCCN1C(=O)[C@H](Cc1ccccc1)NC(=O)[C@H](Cc1ccccc1)NC(=O)CCC(C)N)C(=O)O (some centres not stated),23.3%,.,3.8%,.,4.9%,.
Cc1cccc(CNc2ccnc(-c3ccccc3Cl)n2)c1,-0.7%,.,7.08µM*,.,-6.9%,.
Cc1ccc(C(=O)NC(=S)NNC(=O)CC#N)cc1,5.9%,11.1µM*,-2.4%,-0.3,6.6%,?
COC(=O)N[C@@H](/C=C/c1ccccc1)/C(C(=O)OC)=C(\C)NCc1ccccc1,-0.7%,.,-1.7%,1.2,-8.5%,.
Nc1ccc(C(=O)C(=O)c2ccc(N)cc2)cc1,-3.6%,-6.9%,-13.9%,-4.1,-6.1%,.
CCOc1ccc(Nc2nc(Cc3nnc(SCC(=O)NCc4ccco4)n3CC)cs2)cc1,2.8%,17.6µM*,-4.7%,-1.5,3.8%,-3.6%
COc1ccc(SCC(CC(C)C)N2CCN(C)CCC2=O)cc1 (configuration not stated),2.5%,.,-7.3%,.,5.2%,.
COc1ccc(NC(=S)NNC(=O)c2cccnc2)cc1OC,6.8%,3.95µM*,-10.0%,2.0,-6.1%,-6.7%
CCOc1ccc(NC(=S)NNC(=S)Nc2cccc(C(F)(F)F)c2)cc1,1.1%,?,-3.2%,-4.9,-1.5%,-0.1%
CCOC(=O)C1=C(c2ccccc2)N(C)C(=O)NC1c1ccc(O)c(OC)c1 (configuration not stated),5.1%,?,3.0%,-4.2,4.4%,-5.4%
COc1ccc(NC2=C(Cl)C(=O)N(c3ccccc3)C2=O)c(OC)c1,-9.9%,2.5%,11.5%,.,-6.8%,-9.5%[15.4 µM]
CC(C)NC(=O)c1ccc(S(=O)(=O)N(C)C)cc1,3.5%,22.7%,3.0%,5.7,4.5%,0.3%
COc1ccc(S(=O)(=O)Nc2c(C(=O)O)[nH]c3ccccc23)c(OC)c1,9.6%,3.52µM*,-6.0%,-19.0,4.4%,-0.5%
Cc1c(NC2=C(Cl)C(=O)N(c3ccccc3)C2=O)c(=O)n(-c2ccccc2)n1C,-4.7%,10µM*,-11.6%,-3.9,-2.5%,-0.3%
COc1ccc(C(C)=O)c2c(O)cccc12,6.6%,39.8µM*,-1.6%,-1.0,8.5%,-0.2%
COc1cccc(Nc2nc(-c3cccs3)nc3ccccc23)c1,-3.7%,7.4%,12.6µM*,3.1,0.6%,-2.6%
O=C(COc1cccc2cccnc12)N/N=C/c1ccccc1O,10.2%,2.7%,17.2%,-3.5,2.1%,.
Cc1ccc(CNc2oc(-c3cccs3)nc2C#N)cc1,?,22.4µM*,27.9%,12.5,6.8%,?
SMILES,GLA spleen mod,GAA glycogen mod,N370S GC,GLA inh pH 4.5,GAA spleen mod,GAA inhib
ClCCl,-4.8%,.,16.1%,.,-10.1%,.
COc1ccc(C(=O)CCNc2ccc(F)cc2)cc1,-6.7%,-5.4%,-3.5%,5.6,-4.1%,.
CNC(=O)C1(C(F)(F)F)CC(CCCO)CCCO1 (configuration not stated),3.3%,.,-0.7%,.,6.8%,.
C[C@H]1Cc2c(-c3ccccc3)nc3c(c2CO1)CN(C(=O)Nc1cccc(C#N)c1)CC3,-0.3%[17.5 µM],.,-0.8%[12.8 µM],6.2,5.6%[17.4 µM],.
CCCC(=O)NC(=S)Nc1cccc2c(O)cccc12,1.7%,8.91µM*,-7.8%,4.7,8.1%,-3.8%
COc1ccc(-c2nnc3n2N=C(c2cc(OC)ccc2OC)CS3)c(OC)c1,10.9%,.,-0.8%,.,9.5%,.
O=C1OCC(CO)(CO)N=C1NNc1ccccc1Cl,-1.6%,28.2µM*,7.3%,1.5,-8.5%,-7.1%
Cc1ccc2[nH]c(=O)c(-c3nc4cc(C)ccn4c3NCc3ccco3)cc2c1,-2.2%,9.92µM*,-10.7%,-10.8,6.2%,?
COc1ccccc1CNc1nc(-c2ccc3c(c2)OCO3)nc2ccccc12,-4.6%,.,15.8µM*,.,3.0%,.
COc1ccc(NC(=S)NNc2ccc([N+](=O)[O-])cc2S(=O)(=O)Nc2ccc(C)cc2C)cc1,1.1%,?,22.4µM*,-11.9,-2.4%,?
CCCCOC(=O)c1cc(Cl)c(O)c(OC)c1,-2.8%,-3.5%,4.1%,-8.8,-10.0%,-0.1%
Cc1ccc(Nc2ccc(N)cc2S(=O)(=O)O)cc1,6.4%,?,-1.2%,-7.5,-2.8%,-6.6%
COc1cc(N(C)C)cc(CN(C)CCc2ccc([N+](=O)[O-])cc2)c1O,-14.8%,.,-9.4%,.,-8.4%,.
Cc1c(Cc2ccccc2)c(=O)oc2c(O)c(O)ccc12,1.4%,5.01µM*,-10.5%,5.1,3.4%,-9.5%
COc1ccc(C2NC3=C(CCC3)C3(C#N)C4(N=C(N)C23C#N)OCCO4)cc1 (configuration not stated),-7.8%,22.2µM*,6.4%,-5.2,3.2%,-9.8%
Cc1c(NS(=O)(=O)c2ccccc2)cc(C(C)C)c(O)c1S(=O)(=O)c1ccc(Cl)cc1,.,11.2µM*,.,.,.,.
